# Reference: PubChem BioAssay (NCATS)
# A number with no mark means an inactive call. Records with an inconclusive call do not appear. The source made the active and inactive calls. Unless noted, calls follow the shape of the dose curve; as a rule, active = well fitted curve in either direction with a large enough effect (not every such curve was filed as active); inconclusive = small, poorly fitted or top-dose-only effect, or another doubt; inactive = flat fitted curve, though single readings scatter.
# Assays:
# [1] = target: Lysosomal acid glucosylceramidase (Homo sapiens) (UniProt P04062); test: Glucocerebrosidase-p2 (AID 348; in the data active = potency below about 10 µM; also: potency is read from the fitted curve at half-maximal effect); conditions: purified GBA, blue fluorogenic substrate, 40 min
# Chain of Lysosomal acid glucosylceramidase (Homo sapiens) (P04062 whole entry, looked up): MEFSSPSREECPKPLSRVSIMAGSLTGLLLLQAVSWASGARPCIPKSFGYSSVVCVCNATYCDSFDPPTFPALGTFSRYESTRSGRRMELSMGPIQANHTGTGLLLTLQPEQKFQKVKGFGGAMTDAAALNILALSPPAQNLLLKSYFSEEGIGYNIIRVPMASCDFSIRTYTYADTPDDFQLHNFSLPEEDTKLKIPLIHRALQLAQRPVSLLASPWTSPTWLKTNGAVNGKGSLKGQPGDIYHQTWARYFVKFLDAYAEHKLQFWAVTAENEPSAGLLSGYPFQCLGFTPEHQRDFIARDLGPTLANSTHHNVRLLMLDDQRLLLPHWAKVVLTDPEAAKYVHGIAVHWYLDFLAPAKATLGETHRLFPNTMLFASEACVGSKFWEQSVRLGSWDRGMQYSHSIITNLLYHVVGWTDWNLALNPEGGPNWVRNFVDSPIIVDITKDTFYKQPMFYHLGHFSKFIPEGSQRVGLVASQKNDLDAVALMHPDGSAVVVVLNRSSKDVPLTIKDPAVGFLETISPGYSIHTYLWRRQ
# Summary of the method: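 Compounds titrated from 0.6 nM upwards against 0.2 nM enzyme in pH 5.9 citric acid/KH2PO4, taurocholate, tween-20; blue fluorogenic substrate 80 uM, 40 min room temperature, stopped and read Ex 365/Em 440 for AC50.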
# [2] = AP1 Signaling Pathway (AID 357); conditions: ME-180 AP-1-bla reporter, EGF-induced, beta-lactamase ratio, 5 h; at 7.69 µM (top of the series) unless noted;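 also: ME-180 reporter cells stimulated with EGF at its EC50 level; % is scaled to controls: 0 for no effect and ±100 for the full control effect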
# Summary of the method: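 Modulation of EGF-driven AP-1 transcription was assessed with a beta-lactamase reporter in ME-180 cells. Compound and EC50 EGF were co-incubated 5 hours at 37 °C before 2.5-hour CCF4 loading at room temperature and dual-emission reading.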
# [3] = target: Cytochrome P450 1A2 (Homo sapiens) (UniProt P05177); test: p450-cyp1a2 (AID 410; calls by dose curve; also: potency is read from the fitted curve at half-maximal effect;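 as to activity change, negative = inhibition: -100% = full effect of reference inhibitor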); conditions: recombinant CYP1A2, luciferin-ME demethylation, luminescence; series mostly up to 11.4 µM
# Chain of Cytochrome P450 1A2 (Homo sapiens) (P05177 whole entry, looked up): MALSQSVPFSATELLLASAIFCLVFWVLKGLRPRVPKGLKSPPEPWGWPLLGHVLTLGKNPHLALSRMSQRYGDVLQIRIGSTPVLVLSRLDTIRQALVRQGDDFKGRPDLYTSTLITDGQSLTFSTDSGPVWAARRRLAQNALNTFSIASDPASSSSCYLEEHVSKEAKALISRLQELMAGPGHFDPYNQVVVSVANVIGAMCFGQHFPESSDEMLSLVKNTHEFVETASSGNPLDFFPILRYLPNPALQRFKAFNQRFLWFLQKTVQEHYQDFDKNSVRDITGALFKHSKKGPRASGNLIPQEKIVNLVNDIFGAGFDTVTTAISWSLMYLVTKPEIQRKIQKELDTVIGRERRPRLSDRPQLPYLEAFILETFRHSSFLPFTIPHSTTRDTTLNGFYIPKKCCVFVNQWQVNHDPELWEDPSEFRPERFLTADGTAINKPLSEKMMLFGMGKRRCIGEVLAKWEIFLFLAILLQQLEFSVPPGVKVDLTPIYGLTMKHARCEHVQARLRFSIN
# Summary of the method: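 20nM CYP1A2 with 100uM Luciferin-ME (at Km) in 100mM KPO4; compound preincubated 10 min, NADPH regeneration added, 60 min at room temperature. Luciferin quantified by luminescence after detection reagent; normalized to 57 uM furafylline.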
# [4] = NFAT Signaling Pathway (AID 444); conditions: Jurkat NFAT-bla M1, carbachol, beta-lactamase ratio, 5 h; at 7.69 µM (top of the series) unless noted;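 also: carbachol stimulus at about its EC50 of 1 µM final; % is scaled to controls: 0 for no effect and ±100 for the full control effect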
# Summary of the method: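 Jurkat cells carrying an NFAT-driven β-lactamase reporter and co-transfected muscarinic M1 receptor were treated with compound plus carbachol (1 uM final, an EC50 level) for 5 h at 37 °C. CCF4 loading followed for 1 h at RT; 460/530 nm ratio gave %activity.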
# [5] = Stat Signaling Pathway (AID 446); conditions: ME-180 SIE beta-lactamase reporter, IL-6 stimulated, 5 h; at 7.69 µM (top of the series) unless noted;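 also: ME-180 cervical cancer cells given 40 pM IL-6 alongside compound; SIE-controlled beta-lactamase reporter measured as 460/530 nm FRET emission ratio; % is scaled to controls: 0 for no effect and ±100 for the full control effect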
# Summary of the method: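 Screening format detects activators and inhibitors alike: ME-180 SIE-bla cells stimulated at 40 pM IL-6 for 5 hrs with compound, then dual-emission beta-lactamase read at 405 nm excitation.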
# [6] = target: Glucocorticoid receptor (Homo sapiens) (UniProt P04150); test: GR-GFP Redistribution (AID 450;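 active = compounds whose dose series gives a full or clear partial fitted curve of increased nuclear translocation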; also: potency is read from the fitted curve at half-maximal effect); conditions: U2OS GR-GFP nuclear translocation, laser cytometry, 2 h
# Chain of Glucocorticoid receptor (Homo sapiens) (P04150 whole entry, looked up, the tested form may be a part): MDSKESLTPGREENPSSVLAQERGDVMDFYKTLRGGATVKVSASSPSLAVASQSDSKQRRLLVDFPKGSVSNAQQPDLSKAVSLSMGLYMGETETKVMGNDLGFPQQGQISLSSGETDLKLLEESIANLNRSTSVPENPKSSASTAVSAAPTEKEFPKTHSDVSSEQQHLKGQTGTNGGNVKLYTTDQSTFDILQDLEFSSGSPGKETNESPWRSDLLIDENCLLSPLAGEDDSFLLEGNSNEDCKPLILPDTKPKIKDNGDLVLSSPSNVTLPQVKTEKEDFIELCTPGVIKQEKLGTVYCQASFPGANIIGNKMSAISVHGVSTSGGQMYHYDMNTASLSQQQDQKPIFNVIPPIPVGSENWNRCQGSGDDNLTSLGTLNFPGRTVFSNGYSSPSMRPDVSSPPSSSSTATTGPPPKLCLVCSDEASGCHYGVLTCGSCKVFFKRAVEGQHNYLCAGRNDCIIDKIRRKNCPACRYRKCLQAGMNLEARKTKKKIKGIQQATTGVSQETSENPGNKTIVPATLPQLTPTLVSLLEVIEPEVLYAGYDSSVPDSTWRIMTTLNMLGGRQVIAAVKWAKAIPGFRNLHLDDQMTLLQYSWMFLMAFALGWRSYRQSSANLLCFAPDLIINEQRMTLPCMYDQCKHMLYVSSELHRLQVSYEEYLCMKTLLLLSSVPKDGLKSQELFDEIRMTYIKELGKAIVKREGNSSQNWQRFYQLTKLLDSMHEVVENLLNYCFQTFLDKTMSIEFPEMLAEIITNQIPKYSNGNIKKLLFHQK
# [7] = target: Glucocorticoid receptor (Homo sapiens) (UniProt P04150); test: GR-EFC Redistribution (AID 451; calls by dose curve; also: potency is read from the fitted curve at half-maximal effect); conditions: CHO-K1 GR-EFC translocation, beta-gal luminescence, 2 h
# Summary of the method: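 CHO-K1 cells stably expressing nuclear-localized β-gal enzyme acceptor and GR fused C-terminally to the enzyme donor fragment; ligand-driven nuclear translocation restores β-gal by complementation. Compounds titrated up to 46 uM final, 2 h at 37 °C; luminescence read.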
# [8] = target: Mitogen-activated protein kinase 10 (Mus musculus) (UniProt Q61831); test: JNK3 AlphaScreen Assay (AID 530); conditions: JNK3 lysate, c-Jun phosphorylation; series mostly up to 11.4 µM;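 also: kinase came from lysate of stimulated human HepG2 cells; signal reports phosphorylation of biotinylated GST-cJun 1-79 at Ser73 with 10 µM ATP; % is scaled to controls: 0 for no effect and ±100 for the full control effect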
# Summary of the method: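 Inhibitors reduce antibody binding to phosphorylated biotin-cJun, lowering AlphaScreen luminescence. Lysates from HepG2 cells pre-activated by IL-1beta plus TNF-alpha supplied JNK3; compounds were titrated.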
# [9] = target: 3',5'-cyclic-AMP phosphodiesterase 4B (Homo sapiens) (UniProt Q07343); test: qHTS Assay for Inhibitors of PDE-IV (AID 607; active = well fitted activation curve with a large enough effect in the main read-out, with a control signal flat, not every such curve was filed as active; also: % of control where 0% means no effect); conditions: HEK293 ACTOne CNG channel cells, membrane potential fluorescence; series mostly up to 22.9 µM
# Chain of 3',5'-cyclic-AMP phosphodiesterase 4B (Homo sapiens) (Q07343 whole entry, looked up): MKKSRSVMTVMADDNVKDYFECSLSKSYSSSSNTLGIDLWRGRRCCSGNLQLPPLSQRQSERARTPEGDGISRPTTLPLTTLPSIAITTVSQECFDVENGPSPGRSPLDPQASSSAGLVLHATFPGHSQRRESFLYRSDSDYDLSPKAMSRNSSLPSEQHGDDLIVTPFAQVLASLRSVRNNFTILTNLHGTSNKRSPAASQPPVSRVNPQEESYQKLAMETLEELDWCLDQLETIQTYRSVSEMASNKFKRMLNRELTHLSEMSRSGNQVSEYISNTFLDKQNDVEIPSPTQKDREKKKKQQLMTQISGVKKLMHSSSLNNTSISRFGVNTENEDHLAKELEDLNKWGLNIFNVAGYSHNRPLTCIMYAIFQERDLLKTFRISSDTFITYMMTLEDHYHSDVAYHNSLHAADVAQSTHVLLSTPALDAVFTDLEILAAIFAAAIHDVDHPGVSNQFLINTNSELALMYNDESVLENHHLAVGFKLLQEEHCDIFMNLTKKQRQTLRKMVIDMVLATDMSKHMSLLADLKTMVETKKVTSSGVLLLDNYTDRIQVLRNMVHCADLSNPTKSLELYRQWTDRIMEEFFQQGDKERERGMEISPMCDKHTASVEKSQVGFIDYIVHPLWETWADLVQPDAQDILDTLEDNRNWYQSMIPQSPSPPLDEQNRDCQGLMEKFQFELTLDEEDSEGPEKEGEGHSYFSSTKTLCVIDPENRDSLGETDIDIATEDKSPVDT
# Summary of the method: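 The readout is membrane depolarisation from a cAMP-sensing CNG channel, detected with a potential dye at ex 535/em 590. Cells were HEK293-derived (endogenous PDE-IV) at 1000 cells/well, titrated up to 22.9 uM final.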
# [10] = target: Cytochrome P450 3A4 (Homo sapiens) (UniProt P08684); test: qHTS Assay for Activators of Cytochrome P450 3A4 (AID 885; active = well fitted curve in the direction sought with a large enough effect; an effect the other way counts as inactive or inconclusive; also: nearly all actives have a fitted effect of over 65% in size); conditions: recombinant CYP3A4, Luciferin-PPXE luminescence, 60 min; series mostly up to 11.4 µM
# Chain of Cytochrome P450 3A4 (Homo sapiens) (P08684 whole entry, looked up): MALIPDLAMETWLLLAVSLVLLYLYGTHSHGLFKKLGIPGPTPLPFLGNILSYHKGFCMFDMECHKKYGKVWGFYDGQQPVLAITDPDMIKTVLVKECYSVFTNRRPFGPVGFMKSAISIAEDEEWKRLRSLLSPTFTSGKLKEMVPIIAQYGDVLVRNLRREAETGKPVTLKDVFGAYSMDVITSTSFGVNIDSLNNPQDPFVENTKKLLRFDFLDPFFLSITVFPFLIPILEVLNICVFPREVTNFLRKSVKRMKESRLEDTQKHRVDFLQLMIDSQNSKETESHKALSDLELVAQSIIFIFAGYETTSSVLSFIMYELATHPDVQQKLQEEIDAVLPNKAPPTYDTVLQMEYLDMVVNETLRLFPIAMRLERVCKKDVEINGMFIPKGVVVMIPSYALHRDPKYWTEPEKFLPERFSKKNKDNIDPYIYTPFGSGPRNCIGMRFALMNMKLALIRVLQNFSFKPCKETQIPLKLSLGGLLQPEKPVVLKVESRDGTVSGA
# Summary of the method: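 Steps: enzyme/substrate mix dispensed; compound added, 10 min RT; NADPH regeneration solution added, 60 min RT; luciferin detection buffer stops reaction; 20 min later luminescence measured.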
# [11] = target: Cytochrome P450 2C19 (Homo sapiens) (UniProt P33261); test: qHTS Assay for Inhibitors and Substrates of Cytochrome P450 2C19 (AID 899; active = well fitted curve in the direction sought with a large enough effect; an effect the other way counts as inactive or inconclusive; also: nearly all actives have a fitted effect of over 60% in size; also: potency is read from the fitted curve at half-maximal effect); conditions: recombinant CYP2C19, luciferin-H EGE luminescence; series mostly up to 11.4 µM
# Chain of Cytochrome P450 2C19 (Homo sapiens) (P33261 whole entry, looked up): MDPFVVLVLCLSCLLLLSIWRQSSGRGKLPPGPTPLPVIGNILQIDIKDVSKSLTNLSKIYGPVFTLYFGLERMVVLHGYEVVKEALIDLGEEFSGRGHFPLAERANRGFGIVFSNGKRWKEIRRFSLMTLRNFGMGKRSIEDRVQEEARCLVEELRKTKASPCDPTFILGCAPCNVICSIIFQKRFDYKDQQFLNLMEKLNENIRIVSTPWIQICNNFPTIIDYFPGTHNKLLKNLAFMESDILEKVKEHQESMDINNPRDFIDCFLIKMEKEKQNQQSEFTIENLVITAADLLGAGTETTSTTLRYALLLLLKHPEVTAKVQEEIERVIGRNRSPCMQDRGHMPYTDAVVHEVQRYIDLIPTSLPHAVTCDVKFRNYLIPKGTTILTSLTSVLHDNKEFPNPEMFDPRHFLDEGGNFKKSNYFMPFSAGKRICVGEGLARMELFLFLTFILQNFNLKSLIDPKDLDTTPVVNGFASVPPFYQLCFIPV
# Summary of the method: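 NADPH-dependent conversion of Luciferin-H EGE (10uM, at KM) by 5nM enzyme in 50mM KPO4, 60 min at 37C following 10 min compound preincubation. Stopped with luciferin detection buffer; luminescence read after 20 min.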
# [12] = target: Cytochrome P450 2D6 (Homo sapiens) (UniProt P10635); test: qHTS Assay for Inhibitors and Substrates of Cytochrome P450 2D6 (AID 891; active = well fitted curve in the direction sought with a large enough effect; an effect the other way counts as inactive or inconclusive; also: nearly all actives have a fitted effect of over 60% in size; also: potency is read from the fitted curve at half-maximal effect); conditions: recombinant CYP2D6, luciferin-ME EGE luminescence; series mostly up to 11.4 µM
# Chain of Cytochrome P450 2D6 (Homo sapiens) (P10635 whole entry, looked up): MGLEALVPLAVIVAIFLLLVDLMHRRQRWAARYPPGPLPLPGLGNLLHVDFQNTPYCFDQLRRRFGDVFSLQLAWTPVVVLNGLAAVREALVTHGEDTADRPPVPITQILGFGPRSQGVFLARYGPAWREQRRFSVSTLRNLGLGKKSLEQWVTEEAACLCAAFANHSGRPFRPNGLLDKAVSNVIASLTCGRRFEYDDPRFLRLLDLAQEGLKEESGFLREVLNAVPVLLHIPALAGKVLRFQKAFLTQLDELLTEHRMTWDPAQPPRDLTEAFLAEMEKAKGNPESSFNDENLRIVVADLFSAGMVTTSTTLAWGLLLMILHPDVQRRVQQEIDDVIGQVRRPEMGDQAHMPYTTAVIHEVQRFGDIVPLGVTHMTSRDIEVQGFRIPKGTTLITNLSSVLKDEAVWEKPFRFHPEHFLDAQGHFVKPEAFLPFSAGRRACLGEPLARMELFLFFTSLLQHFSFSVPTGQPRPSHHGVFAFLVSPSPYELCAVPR
# Summary of the method: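 Human CYP2D6 (5 nM) with 30 uM Luciferin-ME EGE (at Km) in 100 mM KPO4, compound preincubated 10 min, then NADPH regeneration system for 60 min at room temperature. Luciferin read by luminescence; normalized to 1.43 uM quinidine.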
Structure (SMILES),Potency [1],"activity change, negative = inhibition [2] [%]",Potency [3],"activity change, negative = inhibition [4] [%]","activity, negative = inhibition [5] [%]",Potency [6] [µM],Potency [7] [µM],Potency [8],Potency [9],Potency [10],"activity change, negative = inhibition [3]",Potency [11],Potency [12]
Nc1nc(SCc2ccccc2)c2ncn(Cc3ccccc3)c2n1,> 11.4 µM,-24.3,0.251 µM (active),9.29,-3.2,> 46,> 9.22,inactive,inactive,inactive,,,
NS(=O)(=O)c1ccc(N=Nc2nc3[nH]c(=O)[nH]c(=O)c3[nH]2)cc1,8.51 µM (active),-5.25,inactive,13.6,21.2,> 46,> 9.22,inactive,inactive,inactive,,,
Cn1c(=O)c2[nH]c(SCCN3CCOCC3)nc2n(C)c1=S,> 11.4 µM,0.183,0.631 µM (active),15.6,1.45,> 46,> 9.22,inactive,inactive,inactive,,,
Nc1nc(Cc2ccccc2)nc(Cc2ccccc2)c1-c1ccccc1,> 11.4 µM,-20.1,1 µM (active),11.3,-7.29,> 46,> 9.22,inactive,inactive,inactive,,,
O=[N+]([O-])c1cc(Cl)cc2c1nc(NCCO)c1ccccc12,> 11.4 µM,-24,0.02 µM (active),22.6,-3.56,> 46,> 9.22,inactive,inactive,inactive,,,
Nc1n[nH]c2ccccc12,> 11.4 µM,-6.63,,3.29,-1.94,> 46,> 9.22,inactive,inactive,inactive,-9.1% [at 2.29 µM],,
Cn1c(=O)c2[nH]c(CCS)nc2n(C)c1=O,> 11.4 µM,3.25,inactive,-18,3.06,> 46,> 9.22,inactive,inactive,inactive,,,
CC(C)(C)CC(C)(C)c1ccc(O)c(C[N+](C)(C)[O-])c1,> 11.4 µM,0.484,,17.3,0.425,> 46,> 9.22,inactive,inactive,inactive,-17.9% [at 2.29 µM],,
N#C/C(=C\NC(=S)c1ccncc1)c1nc2ccccc2s1,> 11.4 µM,-3.92,3.16 µM (active),8.12,11.3,> 46,> 9.22,inactive,inactive,inactive,,,
CCCCNc1nc(SC)nc2nc[nH]c12,> 11.4 µM,1.1,0.316 µM (active),9.44,-3.88,> 46,> 9.22,inactive,inactive,inactive,,,
Nc1ccc(S(=O)(=O)c2ccc(NC(=O)c3cccnc3)cc2)cc1,> 11.4 µM,-0.755,,12.7,8.7,> 46,> 9.22,inactive,inactive,inactive,-21.1% [at 2.29 µM],,
O=C(O)[C@@H]1[C@@H](C(=O)NCc2ccncc2)[C@@H]2C=C[C@@H]1O2,> 11.4 µM,4.03,5.01 µM (active),8.48,-1.14,> 46,> 9.22,inactive,inactive,inactive,,,
NC1=C(O)C(=O)[C@H](c2c[nH]c3ccc(OCc4ccccc4)cc23)O1,> 11.4 µM,-18.8,3.98 µM (active),7.15,-6.03,> 46,> 9.22,inactive,inactive,inactive,,,
Cc1ccc2nc(CC(=O)c3ccc4ccccc4c3)c(=O)[nH]c2c1,> 11.4 µM,6.36,2 µM (active),-17.8,12.1,> 46,> 9.22,inactive,inactive,inactive,,,
Cc1ccc(Nc2nnc(-c3ccc4c(c3)OCO4)o2)c(C)c1,> 11.4 µM,-5.47,2.51 µM (active),1.57,-2.78,> 46,> 9.22,inactive,inactive,inactive,,,
COCCNc1nc(-c2ccc(C(=O)N(C)C)cc2)nc2ccccc12,> 11.4 µM,11.7,20 µM (active),17.9,1.02,> 46,> 46,inactive,inactive,inactive,,,
Cc1nc2cnc(Oc3cccc(Cl)c3)nc2n(C[C@H]2CCCO2)c1=O,> 11.4 µM,-15.8,7.94 µM (active),-3.55,-6.17,> 9.22,> 46,inactive,inactive,inactive,,,
c1cncc(-c2cc(-c3cc(-c4cccnc4)n[nH]3)[nH]n2)c1,> 11.4 µM,4.4,0.501 µM (active),14,-1.32,> 46,> 9.22,inactive,inactive,inactive,,,
c1ccc(CSc2nnc3c4ccccc4c4ccccc4c3n2)cc1,> 11.4 µM,6.19,0.2 µM (active),-12.6,1.88,> 46,> 9.22,inactive,inactive,inactive,,,
COc1cc2c3cc1Oc1c(OC)c(OC)cc4c1[C@@H](Cc1ccc(O)c(c1)Oc1ccc(cc1)C[C@@H]3N(C)CC2)CN(C)C4,> 11.4 µM,-11.4,inactive,-11.8,-1.76,> 46,> 9.22,inactive,inactive,inactive,,,
COc1ncc2nc(-c3ccc(Cl)cc3)c(=O)n(C[C@H]3CCCO3)c2n1,> 11.4 µM,-1.85,0.501 µM (active),-7.47,-9.41,> 9.22,> 46,inactive,inactive,inactive,,,
O=C(CSc1nc2ccccc2c2ccccc12)c1ccccc1,> 11.4 µM,-2.08,0.251 µM (active),10.2,-4.01,> 46,> 9.22,inactive,inactive,inactive,,,
Cc1cc2c(cc1C)NC1=C(N2)O[C@H](c2c[nH]c3ccc(COc4ccccc4)cc23)C1=O,> 11.4 µM,-28.4,2.51 µM (active),2.39,-5.89,> 46,> 9.22,inactive,inactive,inactive,,0.501 µM (active),
O=C(CSC1=NCCN1)Nc1ccccc1,> 11.4 µM,15,3.98 µM (active),-6.05,-2.98,> 46,> 9.22,inactive,inactive,inactive,,,1.58 µM (active)
COc1cc2c(cc1OC)C(CCN)=NCC2,> 11.4 µM,7.92,5.01 µM (active),-11.2,8.17,> 46,> 9.22,inactive,inactive,inactive,,inactive,
O=C(O)c1nn(-c2ccccc2-c2n[nH]c(=O)[nH]c2=O)c(=O)[nH]c1=O,> 11.4 µM,1.66,inactive,18.8,6.32,> 46,> 9.22,inactive,inactive,,,,inactive
C(/C=C\c1ccccc1)=Nc1ccc2c(c1)Cc1ccccc1-2,> 11.4 µM,-2.87,0.398 µM (active),-3.9,7.01,> 46,> 9.22,inactive,inactive,inactive,,3.98 µM (active),
Cc1cc(O)c(C(C)C)cc1NC(=O)Nc1cccc2ccccc12,> 11.4 µM,-27.4,0.794 µM (active),-15.2,-19,> 46,> 9.22,inactive,inactive,inactive,,0.0501 µM (active),
COc1c(O)ccc2c1CN1CCc3cc4c(cc3[C@@H]1C2)OCO4,> 11.4 µM,-4.62,0.501 µM (active),-25.2,7.58,> 46,> 9.22,inactive,inactive,,,,0.158 µM (active)
